Shiga inhibitor: blocks Shiga toxin action in Vero cells | 9.2% of 290,000 active | inhibition, % at 38.7 µM | Vero cells, Shiga toxin protein synthesis inhibition reporter; in the data active = inhibition mostly above about 28%, no sharp cut-off; inactive = mostly below about 43%
LmPK inh: inhibitors of Leishmania mexicana pyruvate kinase; Q27686; purified LmPK, Kinase-Glo ATP luminescence, 1 h; Potency, µM (doses to about 57.5 µM), usual class: inhibitors; 0.37% of 290,000 active; AID 1721
Target sequence (Q27686 whole entry, looked up): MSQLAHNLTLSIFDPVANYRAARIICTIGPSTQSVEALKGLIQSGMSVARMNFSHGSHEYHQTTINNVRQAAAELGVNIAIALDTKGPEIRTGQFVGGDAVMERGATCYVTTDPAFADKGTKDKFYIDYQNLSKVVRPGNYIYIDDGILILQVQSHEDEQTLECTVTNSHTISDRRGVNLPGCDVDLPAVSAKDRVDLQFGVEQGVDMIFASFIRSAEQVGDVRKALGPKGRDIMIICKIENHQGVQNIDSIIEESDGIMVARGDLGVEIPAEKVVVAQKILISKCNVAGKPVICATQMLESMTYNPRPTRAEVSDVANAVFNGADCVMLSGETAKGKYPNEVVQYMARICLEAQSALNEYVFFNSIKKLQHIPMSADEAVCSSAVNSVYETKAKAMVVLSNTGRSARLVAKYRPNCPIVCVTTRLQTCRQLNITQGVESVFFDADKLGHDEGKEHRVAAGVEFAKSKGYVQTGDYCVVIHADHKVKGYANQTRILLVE
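0.1 nM LmPK, 0.5 mM PEP, 0.1 mM ADP; 50 mM imidazole pH 7.2, 7 mM MgCl2, 50 mM KCl; 1 h RT. Kinase-Glo luminescence readout, normalized to no-enzyme (full inhibition) and uninhibited wells.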
Pf growth 48h: inhibits P. falciparum growth in the first generation, 48 h. Potency, µM (top dose mostly 28.7 µM), most hits filed as inhibitors. 5.9% of 310,000 active. P. falciparum luciferase growth in erythrocytes, 48 h
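Firefly luciferase activity from engineered P. falciparum reports growth; inhibitors lower the luminescent signal. Cultures contained 2% hematocrit erythrocytes at 0.1% final parasitemia.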
Pf growth 96h: P. falciparum growth inhibition at 96 hours; P. falciparum luciferase reporter growth, 96 h; 6.9% of 320,000 active; Potency, µM (highest dose often 28.7 µM), hits mostly inhibitors; AID 504834
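Plates of compound plus infected erythrocytes (2% hematocrit, 0.05% parasitemia final) incubate 96 hours, 37 C, 5% CO2. Detection reagent added; reduced luminescence from the parasites' luciferase reporter flags inhibition.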
Cycloheximide cs: affects cycloheximide protein synthesis inhibition readout, counter-screen. AID 2314. 12% of 300,000 active. max response, %. cell reporter, cycloheximide protein synthesis inhibition counterscreen; in the data active = max response mostly above about 13%, no sharp cut-off; inactive = mostly below about 14%; also: read at 38.3 µM for the half of the compounds with a filed dose
Hits are given with their value. This is a sample that favours compounds with a hit; in the whole collection about 22% have one here. Unless noted, calls follow the shape of the dose curve; as a rule, active = well fitted inhibition curve with a large enough effect; inconclusive = small, poorly fitted or top-dose-only effect, or another doubt; inactive = no such curve, though single readings can be large or run the other way.

Screening C/C1=C2/[N-]C(C(CC(N)=O)[C@@]2(C)CCC(=O)NCC(C)OP(=O)([O-])O[C@H]2[C@@H](O)[C@@H](n3cnc4cc(C)c(C)cc43)O[C@@H]2CO)[C@]2(C)N=C(/C(C)=C3N=C(/C=C4N=C1C(CCC(N)=O)C\4(C)C)[C@@H](CCC(N)=O)[C@]\3(C)CC(N)=O)[C@@H](CCC(N)=O)[C@]2(C)CC(N)=O.CC(=O)O.[Co] (some centres not stated) returned Pf growth 48h 0.85µM and Pf growth 96h 0.67µM.
Screening Cc1nc(NS(=O)(=O)c2ccc(N)cc2)nc(C)c1Br returned Pf growth 48h inactive and Pf growth 96h inactive.
Cc1nonc1NC(=O)N1CCCC1 was read as Shiga inhibitor inactive, LmPK inh inactive, Pf growth 48h inactive, Pf growth 96h inactive and Cycloheximide cs inactive.
Screening CC(C)(C)/C(O)=C/c1nc2cc(Cl)ccc2oc1=O returned Shiga inhibitor inactive, LmPK inh inactive, Pf growth 48h 9.28µM, Pf growth 96h 5.86µM and Cycloheximide cs inactive.
For CCOc1ccc(S(=O)(=O)Nc2ccccc2C(=O)N2CCOCC2)cc1 the results were Shiga inhibitor inactive, LmPK inh inactive, Pf growth 48h inactive, Pf growth 96h inactive and Cycloheximide cs inactive.
For Brc1ccc2c(c1)OCCOCCOCCOCCOCCOCCO2 the results were Shiga inhibitor inactive, LmPK inh inactive, Pf growth 48h inactive, Pf growth 96h inactive and Cycloheximide cs inactive.
For O=C(CCc1nc(-c2ccccc2)no1)NCc1ccccc1CN1CCOCC1 the results were Pf growth 48h inactive and Pf growth 96h inconclusive.
`Cc1cc(C(=O)COC(=O)c2ccc(Br)o2)c(C)n1C` gave Shiga inhibitor 58, LmPK inh inactive, Pf growth 48h inactive, Pf growth 96h inactive and Cycloheximide cs 40.
`CCc1ccc(Nc2ncnc3nc[nH]c23)cc1` gave Shiga inhibitor 62, LmPK inh inactive, Pf growth 48h inactive, Pf growth 96h inactive and Cycloheximide cs 27.
`Cc1ccc(/C=C(\CCC(=O)O)c2nc3ccccc3s2)cc1[N+](=O)[O-]` gave Shiga inhibitor inactive, LmPK inh inactive, Pf growth 48h inactive, Pf growth 96h inactive and Cycloheximide cs inactive.
O=C(OCC(=O)N1CCCCC1)c1ccccc1SCC(=O)N1CCCCC1 was read as Shiga inhibitor inactive, LmPK inh inactive, Pf growth 48h inactive, Pf growth 96h inactive and Cycloheximide cs 19.7.
`CC(C)c1nc(-c2ccc([N+](=O)[O-])cc2)cs1` gave Shiga inhibitor 56.1, LmPK inh inactive, Pf growth 48h inactive, Pf growth 96h inactive and Cycloheximide cs 38.9.
O=C(Nc1ccc2[nH]ncc2c1)c1ccc(F)cc1 was read as Shiga inhibitor 55, LmPK inh inactive, Pf growth 48h inactive, Pf growth 96h inactive and Cycloheximide cs 19.
Screening O=C(Nc1ccc(C2CC2(Cl)Cl)cc1)c1ccccc1Br (configuration not stated) returned Shiga inhibitor 57, LmPK inh inactive, Pf growth 48h inactive, Pf growth 96h 0.93µM and Cycloheximide cs 45.
Screening O=C(Cc1ccc(F)cc1)NC1CCCCCC1 returned Shiga inhibitor inactive, LmPK inh inactive, Pf growth 48h inactive, Pf growth 96h inactive and Cycloheximide cs inactive.
For O=C(Nc1ccc2c(c1)OCO2)C1CC(c2ccccc2O)=NO1 (configuration not stated) the results were Shiga inhibitor inactive, LmPK inh inactive, Pf growth 48h inactive, Pf growth 96h inconclusive and Cycloheximide cs active.
For COc1cccc2[nH]c(C(=O)NCc3ccccc3)cc12 the results were Shiga inhibitor inactive, LmPK inh inactive, Pf growth 96h inactive and Cycloheximide cs inactive.
Cc1ccc(C(=O)NCCSC(C)(C)C)cc1[N+](=O)[O-] was read as Shiga inhibitor 95, LmPK inh inactive, Pf growth 48h inactive, Pf growth 96h inactive and Cycloheximide cs 54.
Screening CCOC(=O)Cc1cc(-c2ccc(O)cc2)nc2ccc3ccccc3c12 returned Shiga inhibitor 82.9, LmPK inh inactive, Pf growth 48h inconclusive, Pf growth 96h 11.7µM and Cycloheximide cs inactive.
`Cc1cc(C(=O)OCC(=O)Nc2ccccc2C)c(C)o1` gave Pf growth 48h inactive and Pf growth 96h inactive.
Screening CC(C(=O)N1CCCCC1)N1C(=O)c2ccccc2C1=O (configuration not stated) returned Shiga inhibitor inactive, LmPK inh inactive, Pf growth 48h inactive and Cycloheximide cs inactive.

From PubChem BioAssay
